Molecules are shown by their SMILES. Inconclusive results are not listed. Where a call stands in place of a potency, no number is given. The source made the active and inactive calls. Calls follow the shape of the dose curve; as a rule, active = well fitted curve in the direction sought with a large enough effect; inconclusive = small, poorly fitted or top-dose-only effect, or another doubt; inactive = no such curve, though single readings can be large or run the other way.

For 26 compounds, Potency results are on record in PubChem BioAssay AID1224856 (National Center for Advancing Translational Sciences (NCATS), 2016).

A short description of this assay: Cell viability assay for measurement of the protective activity of small molecules against cell death caused by Zika virus infection in human astrocytes. The settings on record: human astrocytes ZIKV-induced death, ATP luminescence, 72 h; series mostly up to 46.1 µM. The essentials:
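Human astrocytes (350 cells/well) were treated with compound 1 h before Zika virus infection (2 FFU/cell) and incubated 72 h at 37 °C. Viability was read as ATP-content luminescence, and results are given as percent inhibition of virus-induced viability loss.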
`O=C(C=CC=Cc1ccc2c(c1)OCO2)N1CCCCC1`: the Potency result is “inactive”.
As to `O=C1NC(=O)C(=Cc2ccc(-c3ccc(F)cc3)o2)S1`, the Potency result was “inactive”.
With `CN(C)c1ccc(/C=C2\C(=O)Nc3ccccc32)cc1`, the Potency result is “inactive”.
For the compound `CCCCCCCC/C=C/C(=O)O`, the Potency result was “inactive”.
As for `NC(N)=NN=C(/C=C/c1ccc([N+](=O)[O-])o1)/C=C/c1ccc([N+](=O)[O-])o1`, the entry is “inactive”; as for `CC(C)OC(=O)CCCC=CC[C@@H]1[C@H](C=C[C@@H](O)COc2cccc(C(F)(F)F)c2)[C@H](O)C[C@@H]1O`, “inactive”; as for `Cc1oncc1C(=O)Nc1ccc(C(F)(F)F)cc1`, “inactive”.
Consider `C[C@@H]1CCN(C(=O)CC#N)C[C@H]1N(C)c1ncnc2[nH]ccc12`, for which the Potency entry is “inactive”.
As for `Nc1ncnc2c1ncn2[C@@H]1O[C@@H](CO)[C@H](O)[C@H]1O`, the entry is “inactive”.
As to `Cc1c(NC(=O)c2ccc(C(C)(C)C)cc2)cccc1-c1cn(C)c(=O)c(Nc2ccc(C(=O)N3CCOCC3)cc2)n1`, the Potency result is “inactive”.
`CC1(C)Cc2c(sc(NC(=S)NC(=O)c3ccccc3)c2C(=O)O)CO1`: the Potency entry was “inactive”.
`O=C(Nc1cc2cc[nH]c2cn1)c1ccccc1`: the Potency entry is “inactive”.
Take `O=c1cc(-c2ccccc2)oc2cc(O)c(O)c(O)c12`: the Potency entry was “inactive”.
Consider `O[C@@H](COc1cccc2ncccc12)CN1CCN(C2c3ccccc3[C@@H]3[C@H](c4ccccc42)C3(F)F)CC1` (stereo partly specified), for which the Potency entry was “inactive”.
Turning to `Nc1ccc(O)c(C(=O)O)c1`, the Potency entry was “inactive”.
`CCCCCNC(=O)N1CCC(CN(Cc2ccc(Cl)cc2)Cc2ccc([N+](=O)[O-])s2)C1` (stereo unspecified): the Potency entry is “inactive”.
Take `COc1cccc(-c2ccc(NC(=O)C3=C(C(=O)O)CCC3)c(F)c2)c1`: the Potency result is “inactive”.
As for `CN(C)c1cc(NC(=O)CNC(C)(C)C)c(O)c2c1C[C@@H]1C[C@H]3[C@H](N(C)C)C(=O)C(C(N)=O)=C(O)[C@@]3(O)C(=O)C1=C2O`, the entry is “inactive”; as for `N#C/C(=C\c1ccc(O)c(O)c1)C(=O)Nc1ccccc1`, “inactive”.
As for `C[C@@H](O[C@H]1OCCN(Cc2n[nH]c(=O)[nH]2)[C@@H]1c1ccc(F)cc1)c1cc(C(F)(F)F)cc(C(F)(F)F)c1`, the entry is “inactive”.
As to `Cc1cccc(/C=C/c2ccccc2)n1`, the Potency result is “inactive”.
For `COCCn1c2c([n+](Cc3cnccn3)c1C)C(=O)c1ccccc1C2=O`, the Potency result is “inactive”.
For the compound `CN1CC(=O)N/C1=N/C(=O)Nc1cccc(Cl)c1`, the Potency result was “inactive”.
As for `CC1(C)OC2=C(C(=O)c3ccccc3C2=O)[C@H](NCc2ccccc2)[C@H]1O`, the entry is “inactive”; as for `CC(=O)Nc1ccc([C@H](C)C(=O)Nc2ncc(C(C)C)s2)cc1`, 4.89 µM (active).
For `O=C(Nc1ccc(Br)cc1)c1cc(Br)cc(Br)c1O`, the Potency entry is “inactive”.
